According to the supplement of paper PMC3842684:

Legend:
[1] = test system: P. falciparum NF54-pfs16-GFP early (I-III) stage gametocytes; test: relative % inhibition of viable gametocyte number; higher = more gametocytocidal; conditions: stage: early (I-III) gametocyte, incubation 72 h
Summary of the method: (§1)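 Compound was tested in duplicate at 5 or 0.5 µM on magnet-isolated NF54 pfs16-GFP gametocytes, taken either early (I/IIa, day 2) or late (day 8) and plated at 10% parasitaemia, 0.1% haematocrit. Incubation ran 72 h at 37°C, 5% CO2, 5% O2, followed by overnight MitoTracker Red staining and confocal imaging. Relative inhibition, based on counts of elongated GFP objects with above-cut-off MitoTracker signal, was normalised to in-plate vehicle and positive-control wells.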

[2] = test system: P. falciparum NF54-pfs16-GFP late (IV-V) stage gametocytes; test: as above; conditions: stage: late (IV-V) gametocyte, incubation 72 h
Summary of the method: as §1

| SMILES | relative % inhibition ([1]; 0.5 µM) | relative % inhibition ([1]; 5 µM) | relative % inhibition ([2]; 0.5 µM) | relative % inhibition ([2]; 5 µM) |
| --- | --- | --- | --- | --- |
| COc1ccc(C2c3ccc4ccccc4c3Oc3ncn(CCCN(C)C)c(=N)c32)cc1 (configuration not stated) | 76.2% | -22.6% | 108% | 115% |
| CCOC(=O)C1=C(C)N=c2sc(=Cc3cc(Cl)ccc3O)c(=O)n2C1c1ccc(OC)cc1 (configuration not stated) | 105% | 108% | 94.5% | 103% |
| COc1cccc(Nc2nc(N)c3ccccc3n2)c1 | -16.5% | -5.49% | 7.14% | 1.59% |
| O=c1nc(C=Cc2ccc(Br)cc2)oc2ccccc12 | 10.7% | -18.8% | 4.47% | 101% |
| Oc1ccccc1CN1CCC2(CCCN(Cc3ccccc3F)C2)C1 (configuration not stated) | 32.5% | 93.8% | 34.9% | 61.2% |
| Cc1cccc(Nc2nc(N)c3ccccc3n2)c1 | -18.5% | -18.1% | -5.43% | 5.81% |
| COc1ccc(CCN2CCC(CN(C)Cc3cnn(-c4ccccc4)c3)CC2)cc1 | 4.18% | 65.3% | 11.3% | -5.77% |
| Oc1ccc(-c2nc(-c3ccc4oc5ccc(-c6[nH]c(-c7ccc(O)cc7)nc6-c6ccccc6)cc5c4c3)c(-c3ccccc3)[nH]2)cc1 | 92.1% | 107% | 3.61% | 52.7% |
| COc1cc(C(=O)ON=C(N)Cc2cccc3ccccc23)cc(OC)c1OC | -8.44% | 74.1% | 2% | 82.3% |
| CC(=O)NCCc1nc2ccccc2n1Cc1ccc(C(C)C)cc1 | 8.03% | 50.5% | -8.38% | 2.88% |
| O=C(Nc1ccc(C23CC4CC(CC(c5ccccc5)(C4)C2)C3)cc1)c1cccs1 | -8.5% | 12.3% | 12.9% | 31.6% |
| Cn1c(=O)c2cc(C(=O)NCCCN3CCCCCC3)sc2c2ccccc21 | 13.6% | 27.4% | -1.01% | -0.0726% |
| COc1ccc(C(=O)NC(c2ccccc2Cl)c2cc(Cl)c3cccnc3c2O)cc1 (configuration not stated) | 5.42% | 49.4% | 18.6% | 38.6% |
| CCn1c(SCC(=O)Nc2cc(C(F)(F)F)ccc2Cl)nc2ccccc2c1=O | 27.2% | 5.95% | 5.8% | -6.79% |
| CC1(c2ccccc2)Nc2ccccc2-c2nc3ccccc3n21 (configuration not stated) | 1.27% | 32.3% | 46.2% | 46.6% |
| CCCc1c(CC)c(=N)c2ccccc2n1C | 25.1% | 19.6% | 7.6% | -7.96% |
| Cc1cc(C)cc(Nc2cc(C)nc3nc(C(F)(F)F)nn23)c1 | -6.02% | 10% | -4.65% | -1.16% |
| CCOC(=O)c1cnc2ccc(CC)cc2c1O | -8.43% | 42.6% | 73.6% | 79.8% |
| CC(C)(C)c1ccc(O)c(CNC2CCCCC2)c1 | 89.9% | 90.6% | 61.1% | 81% |
| Cc1c(C)n(CC(O)CNC2CCCCC2C)c2ccccc12 (configuration not stated) | 41.6% | 98.7% | 34.2% | 54.5% |
| OC(CNC1CCCC1)Cn1c2ccccc2c2ccccc21 (configuration not stated) | 15.6% | 91.7% | 24.2% | 66% |
| COCCNC(=O)c1ccc(OC2CCN(Cc3ccc(F)c(F)c3)CC2)c(Cl)c1 | 7.61% | -0.414% | 14.2% | 39.9% |
| Cc1cc(Nc2cccc(F)c2)nc(NCc2ccccc2)n1 | 28.5% | 72.2% | 24.1% | 34.6% |
| CCOc1ccc(CCNC(=O)c2cccs2)cc1OCC | -1.74% | 30.1% | -6.65% | 16.1% |

| SMILES | relative % inhibition ([1]; 0.5 µM) | relative % inhibition ([1]; 5 µM) | relative % inhibition ([2]; 0.5 µM) | relative % inhibition ([2]; 5 µM) |
| --- | --- | --- | --- | --- |
| COc1ccc(C=C2SC(Nc3ccccc3)=NC2=O)cc1 | 11.7% | 17.7% | 47.2% | 61.6% |
| N#Cc1nc(Cc2cccc3ccccc23)oc1N1CCN(C(c2ccccc2)c2ccccc2)CC1 | -3.05% | 2.44% | 7.14% | 40.5% |
| Cc1ccc(CSCc2ccc(C(=O)NC3CC3)o2)cc1 | 1.49% | -7.92% | 19.6% | 43.1% |
| Nc1nc(Nc2cccc(F)c2)nc2ccccc12 | 5.49% | -3.66% | 15.1% | 2.78% |
| O=C(Nc1ccsc1C(=O)NC1CCCCC1)c1ccc(F)cc1 | -1.56% | 19.9% | -4.86% | -23.6% |
| CCC(=O)Nc1nnc(Cc2ccc(OC)c(OC)c2)s1 | 16.8% | 4.14% | 0.759% | 6.51% |
| COc1cccc(O)c1CN1CCC2(CCCN(Cc3ccc(F)cc3)C2)C1 (configuration not stated) | 11.3% | 80.5% | 17.2% | 98.8% |
| O=[N+]([O-])c1ccc(C=NNc2nc3ccccc3[nH]2)cc1 | 26.8% | 59.1% | -1.37% | -1.1% |
| CCCN(CCC)CC(O)COc1ccccc1C(=O)Nc1ccccc1 (configuration not stated) | 22.5% | 101% | 34.9% | 65.1% |
| CC(C)(C)C(=O)Nc1ccc(C(=O)Nc2cccc(-c3nc4ccccc4[nH]3)c2)cc1 | 7.02% | 15.3% | 3.45% | 17.3% |
| CNCCCNc1ccnc2cc(Cl)ccc12 | 106% | 106% | 26.6% | 39.1% |
| COc1ccc(C(=O)Nc2nonc2-c2ccc(OC)c(OC)c2)cc1Cl | 33.4% | 31.6% | 13.1% | 59.1% |
| Oc1ccc2ccccc2c1CNc1nc2ccccc2[nH]1 | 11% | 66.5% | 6.29% | 12% |
| CCCCN(CCCC)S(=O)(=O)c1ccc(NC(=O)c2ccco2)cc1 | 16.5% | 7.65% | 7.52% | 1% |
| COc1ccc(-c2c(C)nn3c(N)c(C#N)cnc23)cc1OC | -24.1% | 22.9% | 63.6% | 108% |
| COc1cccc(C2(C)Nc3ccccc3-c3nc4ccccc4n32)c1 (configuration not stated) | -5.06% | 5.7% | 27.8% | 16.2% |
| Cc1sc(NC(=O)c2ccco2)c(C(c2cccnc2)N2CCC(Cc3ccccc3)CC2)c1C (configuration not stated) | -12.2% | 85.7% | 14.3% | 106% |
| COc1ccc(NC(=O)C2c3ccccc3C(=O)N(CC(C)C)C2c2cccs2)cc1Cl (configuration not stated) | 42.8% | 90.9% | 54.9% | 66% |
| CCn1c(CN2CCN(Cc3ccccc3)CC2)nc2cc(NC(=O)c3cccs3)ccc21 | -11.6% | 9.85% | 28.5% | 50.7% |
| CCOC(=O)c1cn(CC)c2cc(N3CCCCC3)c(F)cc2c1=O | 22% | 17% | 91.5% | 93.5% |
| Oc1c2c(nc3ccccc13)CCCC2 | 9.29% | -7.51% | 26.9% | 90.8% |
| Cc1ccc(C)c(-c2csc(Nc3ccc(C)c(C)c3)n2)c1 | 9.93% | -13.3% | 15.6% | 41.4% |
| CCOc1ccc(Nc2ccnc3cc(Cl)ccc23)cc1 | -5.49% | -2.53% | 14.7% | 14.7% |
| CN1CCN(c2ncnc3c2[nH]c2ccc(Cl)cc23)CC1 | 9.76% | 20.1% | 2.38% | 7.14% |
